Test results reported in the supplement of paper PMC12494721.
Structures can show the parent of a compound that is named as a salt.

How the values were obtained:
Settings in all cases: incubation time: 27 h, anaerobic, 37 °C;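 for the amine columns active = adjusted P below 0.05 in both replicates with a change the same way and a mean fold change under 0.8 or over 1.25; inactive = the rest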
[1] = tested on: Clostridium sporogenes DSM 1664; assay: growth (OD595) fold change vs plate DMSO controls (fold change (ratio)); higher = more growth
Procedure, shortened: (§1)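 Growth is the fold change relative to the median of plate DMSO controls. Readings came from anaerobic mGAM cultures in 96-well plates grown for 27 h at 37 °C and read at 595 nm. They were blank-subtracted, corrected for compound background with 20 µM compound solutions in water, and converted to OD with a calibration factor of 5. Values are means of 2 biological replicates, and fold changes above 1.5 were set to NA.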

Escherichia coli IAI1 [2] = assay: as above
Procedure, shortened: as §1

[3] = tested on: Klebsiella aerogenes DSM 30053; assay: as above
Procedure, shortened: as §1

[4] = tested on: Ruminococcus gnavus DSM 108212; assay: as above
Procedure, shortened: as §1

[5] = tested on: Klebsiella aerogenes DSM 30053; assay: fold change of Histamine concentration vs plate DMSO controls (fold change (ratio)); higher = more amine produced, active = hit call of the paper (significant change in both replicates, either direction)
Procedure, shortened: (§2)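 Amine values are fold changes relative to DMSO-only wells on the same plate. They derive from 27 h, 37 °C anaerobic mGAM cultures of four gut bacterial strains in 80 µL wells, dosed at 20 µM final, or 50 µM final for sweeteners. Extraction of the whole culture, LC–triple-quadrupole MS in dynamic MRM mode, external calibration curves and within-batch drift correction were used, with 2 biological replicates averaged.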

[6] = tested on: Clostridium sporogenes DSM 1664; assay: fold change of Tryptamine concentration vs plate DMSO controls (fold change (ratio)); higher = more amine produced, active = hit call of the paper (significant change in both replicates, either direction)
Procedure, shortened: as §2

[7] = tested on: Ruminococcus gnavus DSM 108212; assay: as above
Procedure, shortened: as §2

Escherichia coli IAI1 [8] = assay: fold change of Putrescine concentration vs plate DMSO controls (fold change (ratio)); higher = more amine produced, active = hit call of the paper (significant change in both replicates, either direction)
Procedure, shortened: as §2

[9] = tested on: Klebsiella aerogenes DSM 30053; assay: as above
Procedure, shortened: as §2

Escherichia coli IAI1 [10] = assay: fold change of Cadaverine concentration vs plate DMSO controls (fold change (ratio)); higher = more amine produced, active = hit call of the paper (significant change in both replicates, either direction)
Procedure, shortened: as §2

[11] = tested on: Klebsiella aerogenes DSM 30053; assay: as above
Procedure, shortened: as §2

[12] = tested on: Ruminococcus gnavus DSM 108212; assay: fold change of 2-Phenylethylamine concentration vs plate DMSO controls (fold change (ratio)); higher = more amine produced, active = hit call of the paper (significant change in both replicates, either direction)
Procedure, shortened: as §2

| Compound | growth [1] | growth (Escherichia coli IAI1 [2]) | growth [3] | growth [4] | fold change of Histamine concentration [5] | fold change of Tryptamine concentration [6] | fold change of Tryptamine concentration [7] | fold change of Putrescine concentration (Escherichia coli IAI1 [8]) | fold change of Putrescine concentration [9] | fold change of Cadaverine concentration (Escherichia coli IAI1 [10]) | fold change of Cadaverine concentration [11] | fold change of 2-Phenylethylamine concentration [12] |
| --- | --- | --- | --- | --- | --- | --- | --- | --- | --- | --- | --- | --- |
| CN(C)CCCO[C@@H]1[C@H]2OC(C)(C)O[C@H]2O[C@@H]1[C@H](O)CO [Amiprilose hydrochloride] (20 µM) | 1.09 | 1.03 | 1.01 | 1.1 | 1.07 (inactive) | 1.04 (inactive) | 1.04 (inactive) | 0.973 (inactive) | 1.02 (inactive) | 0.994 (inactive) | 0.992 (inactive) | 1.01 (inactive) |
| CN(C)CCCN1c2ccccc2Sc2ccc(C(F)(F)F)cc21 [Triflupromazine hydrochloride] (20 µM) | 1.08 | 1.04 | 1.01 | 1.21 | 0.959 (inactive) | 1.05 (inactive) | 0.814 (inactive) | 1.01 (inactive) | 0.998 (inactive) | 1.08 (inactive) | 1.01 (inactive) | 0.821 (inactive) |
| CC1(C)[C@H](C(=O)O)N2C(=O)C[C@H]2S1(=O)=O [Sulbactam] (20 µM) | 0.592 | 1.19 | 0.976 | 1.21 | 1.05 (inactive) | 1.07 (inactive) | 1.07 (inactive) | 1.14 (inactive) | 0.983 (inactive) | 0.985 (inactive) | 1.01 (inactive) | 1.08 (inactive) |
| CC(=O)N[C@@H](CS)C(=O)O [Acetylcysteine] (20 µM) | 0.935 | 1.07 | 0.967 | 0.985 | 1.14 (inactive) | 1.07 (inactive) | 0.993 (inactive) | 1.03 (inactive) | 1.02 (inactive) | 1.02 (inactive) | 0.987 (inactive) | 1 (inactive) |
| CC(C)C(=O)OCC(=O)[C@@]12O[C@H](C3CCCCC3)O[C@@H]1C[C@H]1[C@@H]3CCC4=CC(=O)C=C[C@]4(C)[C@H]3[C@@H](O)C[C@@]12C [Ciclesonide] (20 µM) | 1.08 | 1.12 | 1.01 | 1.17 | 1.02 (inactive) | 0.953 (inactive) | 0.966 (inactive) | 1.11 (inactive) | 0.999 (inactive) | 0.979 (inactive) | 0.99 (inactive) | 0.956 (inactive) |
| CC(C)(CO)[C@@H](O)C(=O)NCCCC(=O)O [Hopantenate calcium] (20 µM) | 1.07 | 0.997 | 0.983 | 1.05 | 1.03 (inactive) | 1.02 (inactive) | 1.04 (inactive) | 1.01 (inactive) | 0.995 (inactive) | 1.03 (inactive) | 0.988 (inactive) | 1.03 (inactive) |
| Nc1ccn([C@@H]2O[C@H](CO)[C@@H](O)[C@@H]2O)c(=O)n1 [Cytarabine] (20 µM) | 0.956 | 1.03 | 1.03 | 0.571 | 0.975 (inactive) | 0.967 (inactive) | 0.63 (active) | 0.953 (inactive) | 1.02 (inactive) | 1.32 (active) | 1.01 (inactive) | 0.69 (active) |
| CC(C)N1CCN(c2ccc(OCC3COC(Cn4cncn4)(c4ccc(Cl)cc4Cl)O3)cc2)CC1 (stereo not given) [Terconazole] (20 µM) | 1.12 | 1 | 1.01 | 1 | 0.996 (inactive) | 0.976 (inactive) | 1 (inactive) | 1 (inactive) | 0.993 (inactive) | 0.989 (inactive) | 1 (inactive) | 0.977 (inactive) |
| Cc1ncc(C[n+]2csc(CCO)c2C)c(N)n1 [Thiamine hydrochloride] (20 µM) | 0.972 | 0.961 | 1.01 | 1.14 | 0.968 (inactive) | 1.06 (inactive) | 0.914 (inactive) | 1.01 (inactive) | 0.998 (inactive) | 1.01 (inactive) | 1.01 (inactive) | 0.868 (inactive) |
| CNCCCC1c2ccccc2C=Cc2ccccc21 [Protriptyline hydrochloride] (20 µM) | 0.921 | 1.01 | 0.958 | 0.968 | 1.02 (inactive) | 1.12 (inactive) | 0.848 (inactive) | 1.17 (inactive) | 1.02 (inactive) | 1.12 (inactive) | 0.998 (inactive) | 0.829 (inactive) |
| Cc1ncc([N+](=O)[O-])n1C [Dimetridazole] (20 µM) | 0.0144 | 1.02 | 0.995 | 0.811 | 0.868 (inactive) | 0.0153 (active) | 0.218 (active) | 1.05 (inactive) | 1.01 (inactive) | 1.07 (inactive) | 1.01 (inactive) | 0.218 (active) |
| CCN1C(=O)NC(c2ccccc2)C1=O (stereo not given) [Ethotoin] (20 µM) | 0.983 | 0.999 | 0.982 | 1.14 | 1.06 (inactive) | 0.942 (inactive) | 0.879 (inactive) | 0.991 (inactive) | 0.991 (inactive) | 0.999 (inactive) | 0.981 (inactive) | 0.855 (inactive) |
| COCCc1ccc(OCC(O)CNC(C)C)cc1 (stereo not drawn) [Metoprolol-(+)-tartrate salt] (20 µM) | 1.01 | 1.03 | 1.03 | 1.05 | 0.856 (inactive) | 1.02 (inactive) | 1.03 (inactive) | 0.998 (inactive) | 0.955 (inactive) | 1.02 (inactive) | 1 (inactive) | 0.995 (inactive) |
| CCC(=O)OCC(=O)[C@@]1(OC(=O)CC)[C@@H](C)C[C@H]2[C@@H]3CCC4=CC(=O)C=C[C@]4(C)[C@@]3(Cl)[C@@H](O)C[C@@]21C [Beclomethasone dipropionate] (20 µM) | 1.19 | 0.997 | 1.04 | 1.22 | 1 (inactive) | 1.01 (inactive) | 0.937 (inactive) | 0.954 (inactive) | 1.01 (inactive) | 1.02 (inactive) | 0.995 (inactive) | 0.921 (inactive) |
| CC(C)Cc1ccc(C(C)C(=O)OCc2ccccn2)cc1 (stereo not given) [Ibuprofen Piconol] (20 µM) | 0.967 | 1 | 0.98 | 1.13 | 1.01 (inactive) | 1.01 (inactive) | 1.1 (inactive) | 1 (inactive) | 1.01 (inactive) | 0.983 (inactive) | 0.996 (inactive) | 1.15 (inactive) |
| CC(=O)c1ccc(S(=O)(=O)NC(=O)NC2CCCCC2)cc1 [Acetohexamide] (20 µM) | 0.85 | 1.02 | 0.972 | 1.33 | 1.05 (inactive) | 1.03 (inactive) | 0.951 (inactive) | 0.999 (inactive) | 1 (inactive) | 1.05 (inactive) | 0.984 (inactive) | 0.942 (inactive) |
| O=C(O)c1ccccc1C(=O)Nc1ccc(S(=O)(=O)Nc2nccs2)cc1 [Phthalylsulfathiazole] (20 µM) | 0.901 | 0.981 | 0.96 | 1.09 | 1 (inactive) | 1.1 (inactive) | 0.948 (inactive) | 1.03 (inactive) | 1.01 (inactive) | 1.04 (inactive) | 0.987 (inactive) | 0.919 (inactive) |
| COc1cc([C@@H]2c3cc4c(cc3[C@@H](O[C@@H]3O[C@@H]5CO[C@@H](C)O[C@H]5[C@H](O)[C@H]3O)[C@H]3COC(=O)[C@H]23)OCO4)cc(OC)c1O [Etoposide] (20 µM) | 0.285 | 1.05 | 1.2 | 0.101 | 0.858 (inactive) | 0.403 (active) | 0.248 (active) | 1.08 (inactive) | 0.982 (inactive) | 0.966 (inactive) | 1.03 (inactive) | 0.236 (active) |
| COC(=O)Nc1nc2ccc(SC(C)C)cc2[nH]1 [Methiazole] (20 µM) | 0.921 | 1 | 1.24 | 1.08 | 0.952 (inactive) | 1.04 (inactive) | 0.938 (inactive) | 0.996 (inactive) | 1.01 (inactive) | 1.04 (inactive) | 1.02 (inactive) | 0.929 (inactive) |
| CCCSc1ccc2[nH]c(NC(=O)OC)nc2c1 [Albendazole] (20 µM) | 0.989 | 1.01 | 1.05 | 0.661 | 1.09 (inactive) | 0.961 (inactive) | 1.07 (inactive) | 1.01 (inactive) | 1.02 (inactive) | 0.982 (inactive) | 1.01 (inactive) | 1.13 (inactive) |
| CC(=O)OCC(=O)[C@@]1(O)CC[C@H]2[C@@H]3CCC4=CC(=O)C=C[C@]4(C)[C@@]3(F)[C@@H](O)C[C@@]21C [Isoflupredone acetate] (20 µM) | 0.985 | 1.02 | 0.983 | 1 | 1.09 (inactive) | 1.03 (inactive) | 1.1 (inactive) | 1 (inactive) | 1.03 (inactive) | 0.988 (inactive) | 1.11 (inactive) | 1.22 (inactive) |
| CC=CC1=C(C(=O)O)N2C(=O)[C@@H](NC(=O)[C@H](N)c3ccc(O)cc3)[C@H]2SC1 [Cefprozil] (20 µM) | 0.404 | 1.01 | 0.983 | 0.5 | 1.06 (inactive) | 0.324 (active) | 0.637 (inactive) | 0.914 (inactive) | 1.02 (inactive) | 0.955 (inactive) | 1.02 (inactive) | 0.843 (inactive) |
| CCCCNc1c(C(=O)OCC)c(C)nc2c1cnn2CC [Tracazolate hydrochloride] (20 µM) | 1.14 | 0.998 | 1.01 | 0.943 | 0.977 (inactive) | 0.933 (inactive) | 1.08 (inactive) | 1.01 (inactive) | 0.993 (inactive) | 1.03 (inactive) | 1 (inactive) | 1.11 (inactive) |
| c1ccc2c(CC3=NCCN3)cccc2c1 [Naphazoline hydrochloride] (20 µM) | 0.845 | 0.633 | 0.644 | 0.57 | 1.01 (inactive) | 1.01 (inactive) | 1.01 (inactive) | 0.978 (inactive) | 1 (inactive) | 0.96 (inactive) | 1 (inactive) | 0.994 (inactive) |
| N[C@@H]1CCCCN(c2c(F)cc3c(=O)c(C(=O)O)cn(C4CC4)c3c2Cl)C1 [Besifloxacin hydrochloride] (20 µM) | 0.0111 | 0.0312 | 0.191 | 0.266 | 0.189 (active) | 0.0464 (active) | 0.149 (active) | 0.814 (inactive) | 1.08 (inactive) | 0.267 (active) | 0.988 (inactive) | 0.166 (active) |
